This is an account of results in PubChem BioAssay (EPA / NIEHS).

Assay [1] has as its target Estrogen receptor (Homo sapiens) (UniProt P03372). Briefly: OT_ERa_GFPERaERE_0480: Odyssey Thera (OT) 8-hour HeLa Transcription Induction Assay for Estrogen Receptor (AID 2283381; active = hit-call score of the fitted dose curve at least 0.9, where 1 is the maximum; inactive = score below 0.9). In short, it runs like this:
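GFP-ERE reporter, HeLa, 8 h exposure. Readout: fluorescence microscopy, high-content image analysis. Fit direction positive vs DMSO negative control.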

The target is the same in assay [2]. Briefly: OT_ERa_GFPERaERE_0120: Odyssey Thera (OT) 2-hour HeLa Transcription Induction Assay for Estrogen Receptor (AID 2283382). A digest of the protocol:
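Fluorescence microscopy read-out: inducible fluorescent protein reporter in HeLa cells, imaged 2 h post-dose. Signal increase over DMSO negative control fitted as single primary endpoint via high content image analysis.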

The target of assay [3] is Retinoic acid receptor RXR-alpha (Homo sapiens) (UniProt P19793). Kind of assay: OT_NURR1_NURR1RXRa_1440: Odyssey Thera (OT) 24-hour HEK293T Protein Complementation Assay for Nurr1/retinoid X receptor (RXR) (AID 2283386). A digest of the protocol:
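Fluorescence PCA read-out; HEK293T; 24 h post-dose; bait/prey fused to reporter fragments; gain-of-signal fit vs DMSO negative control.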

Assay [4] has as its target Estrogen receptor beta (Homo sapiens) (UniProt Q92731). Kind of assay: OT_ER_ERbERb_1440: Odyssey Thera (OT) 24-hour HEK293T Protein-Complementation Assay for Estrogen Receptor-beta/-beta Homodimer (AID 2283380).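 Also: fluorescence gain from ER beta LBD homodimer complementation read by laser scanning cytometry; scored as signal increase over DMSO baseline for both agonists and antagonists.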 A digest of the protocol: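 Fluorescence increase, nuclear for agonists or whole-cell for antagonists, relative to DMSO vehicle, quantified by laser scanning cytometer after fixation and Draq5 staining. Readout from 24 h treatment of HEK293T cells carrying complementation-paired ER beta LBD (aa 310-547).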

Assay [5] has as its target Retinoic acid receptor RXR-alpha (Homo sapiens) (UniProt P19793). Briefly: OT_NURR1_NURR1RXRa_0480: Odyssey Thera (OT) 8-hour HEK293T Protein Complementation Assay for Nurr1/retinoid X receptor (RXR) (AID 2283385). A digest of the protocol:
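Read-out: fluorescence from protein-fragment complementation between Nurr1 and RXRα in human HEK293T cells, 8 h after dosing. DMSO served as negative control; increased signal counted as activity.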

In assay [6] the target is Bile acid receptor (Homo sapiens) (UniProt Q96RI1). Kind of assay: OT_FXR_FXRSRC1_0480: Odyssey Thera (OT) 8-hour HEK293T Protein-Complementation Assay for Farnesoid X receptor/SRC-1 Co-activator (AID 2283383). In short, it runs like this: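 Fluorescence intensity read-out, 8 h post-dose, HEK293T protein-fragment complementation; FXR bait and SRC-1 prey each linked to reporter fragments. Activity scored as signal increase over DMSO negative control.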
Chain of Bile acid receptor (Homo sapiens) (Q96RI1 whole entry, looked up, the tested form may be a part): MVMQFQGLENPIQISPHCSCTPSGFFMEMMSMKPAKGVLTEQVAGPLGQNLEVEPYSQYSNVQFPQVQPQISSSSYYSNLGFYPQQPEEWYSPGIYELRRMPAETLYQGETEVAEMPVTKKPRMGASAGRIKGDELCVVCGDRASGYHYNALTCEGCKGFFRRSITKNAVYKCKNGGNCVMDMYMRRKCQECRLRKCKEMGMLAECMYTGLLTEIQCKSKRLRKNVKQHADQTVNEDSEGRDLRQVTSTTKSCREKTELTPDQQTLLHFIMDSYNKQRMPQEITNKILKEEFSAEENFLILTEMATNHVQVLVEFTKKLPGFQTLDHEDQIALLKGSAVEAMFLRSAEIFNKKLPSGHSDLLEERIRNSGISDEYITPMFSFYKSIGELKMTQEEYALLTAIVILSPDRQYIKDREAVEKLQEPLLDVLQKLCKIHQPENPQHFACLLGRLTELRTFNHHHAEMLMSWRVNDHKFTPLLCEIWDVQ

For assay [7], the target named is Agonist Androgen Response Element (ARE), AR (gene 367) (UniProt P10275). Briefly: OT_AR_ARELUC_AG_1440: Odyssey Thera (OT) 24-hour CHO-K1 Luciferase Assay for Agonist Androgen Response Element (ARE) (AID 2283379). In short, it runs like this: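 Readout: luciferase bioluminescence from CHO-K1 ARE-luc cells, measured 24 h post-dosing; agonism = increased mean luminescence vs DMSO controls, fitted in positive direction.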
Chain of Agonist Androgen Response Element (ARE), AR (gene 367) (P10275 whole entry, looked up): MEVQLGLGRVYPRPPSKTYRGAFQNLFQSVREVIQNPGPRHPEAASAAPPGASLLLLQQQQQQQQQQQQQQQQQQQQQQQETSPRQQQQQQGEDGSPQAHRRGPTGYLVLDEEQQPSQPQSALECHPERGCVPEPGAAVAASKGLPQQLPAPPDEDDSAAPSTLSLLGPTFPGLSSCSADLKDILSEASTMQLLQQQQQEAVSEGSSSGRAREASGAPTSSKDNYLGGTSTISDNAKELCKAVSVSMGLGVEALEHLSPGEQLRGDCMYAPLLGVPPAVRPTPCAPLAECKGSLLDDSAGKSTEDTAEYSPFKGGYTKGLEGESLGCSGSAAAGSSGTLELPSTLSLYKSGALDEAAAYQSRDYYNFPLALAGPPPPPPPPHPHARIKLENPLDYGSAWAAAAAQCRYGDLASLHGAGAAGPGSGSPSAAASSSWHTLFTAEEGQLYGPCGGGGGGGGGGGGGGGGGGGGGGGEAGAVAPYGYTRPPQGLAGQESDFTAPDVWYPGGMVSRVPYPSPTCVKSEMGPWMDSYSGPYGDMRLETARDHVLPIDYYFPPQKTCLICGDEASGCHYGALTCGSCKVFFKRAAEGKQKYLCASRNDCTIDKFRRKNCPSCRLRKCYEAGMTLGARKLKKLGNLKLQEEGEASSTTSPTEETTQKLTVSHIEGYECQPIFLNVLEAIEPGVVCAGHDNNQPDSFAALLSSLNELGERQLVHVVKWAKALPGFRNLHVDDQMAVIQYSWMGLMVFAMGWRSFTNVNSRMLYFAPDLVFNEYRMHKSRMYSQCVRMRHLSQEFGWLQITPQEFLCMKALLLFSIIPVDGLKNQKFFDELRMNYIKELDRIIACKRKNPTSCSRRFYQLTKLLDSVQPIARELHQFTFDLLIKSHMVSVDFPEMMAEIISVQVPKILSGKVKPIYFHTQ

Structures are written as SMILES. “And” between values parts separate entries of the source, which are not always exact repeats. Equal values may be shown once. Records with an inconclusive call do not appear. Some structures have more than one record in an assay (separate samples or runs), and their calls can disagree. The source made the active and inactive calls. The calls were made as follows, unless noted: active = hit-call score of the fitted dose curve at least 0.9, where 1 is the maximum; inconclusive = response in the unintended direction; inactive = score below 0.9.

What is called AC50 is the midpoint of the concentration-response curve, whichever way the signal moves.

Chain of Estrogen receptor (Homo sapiens) (P03372 whole entry, looked up): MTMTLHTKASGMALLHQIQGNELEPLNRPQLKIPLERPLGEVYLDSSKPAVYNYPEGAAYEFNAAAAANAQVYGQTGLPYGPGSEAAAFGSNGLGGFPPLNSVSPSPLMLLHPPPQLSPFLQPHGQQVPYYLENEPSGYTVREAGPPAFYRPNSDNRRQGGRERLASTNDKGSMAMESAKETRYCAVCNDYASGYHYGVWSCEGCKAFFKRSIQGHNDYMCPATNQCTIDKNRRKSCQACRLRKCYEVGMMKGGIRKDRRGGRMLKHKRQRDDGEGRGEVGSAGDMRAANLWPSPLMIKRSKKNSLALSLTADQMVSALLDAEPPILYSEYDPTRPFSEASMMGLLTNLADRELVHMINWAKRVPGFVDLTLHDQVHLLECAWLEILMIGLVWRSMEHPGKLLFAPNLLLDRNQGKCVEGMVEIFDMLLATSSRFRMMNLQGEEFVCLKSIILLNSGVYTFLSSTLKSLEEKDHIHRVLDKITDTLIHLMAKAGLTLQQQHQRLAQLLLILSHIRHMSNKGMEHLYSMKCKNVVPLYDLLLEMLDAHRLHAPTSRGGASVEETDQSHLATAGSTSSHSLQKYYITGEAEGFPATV
Chain of Estrogen receptor beta (Homo sapiens) (Q92731 whole entry, looked up, the tested form may be a part): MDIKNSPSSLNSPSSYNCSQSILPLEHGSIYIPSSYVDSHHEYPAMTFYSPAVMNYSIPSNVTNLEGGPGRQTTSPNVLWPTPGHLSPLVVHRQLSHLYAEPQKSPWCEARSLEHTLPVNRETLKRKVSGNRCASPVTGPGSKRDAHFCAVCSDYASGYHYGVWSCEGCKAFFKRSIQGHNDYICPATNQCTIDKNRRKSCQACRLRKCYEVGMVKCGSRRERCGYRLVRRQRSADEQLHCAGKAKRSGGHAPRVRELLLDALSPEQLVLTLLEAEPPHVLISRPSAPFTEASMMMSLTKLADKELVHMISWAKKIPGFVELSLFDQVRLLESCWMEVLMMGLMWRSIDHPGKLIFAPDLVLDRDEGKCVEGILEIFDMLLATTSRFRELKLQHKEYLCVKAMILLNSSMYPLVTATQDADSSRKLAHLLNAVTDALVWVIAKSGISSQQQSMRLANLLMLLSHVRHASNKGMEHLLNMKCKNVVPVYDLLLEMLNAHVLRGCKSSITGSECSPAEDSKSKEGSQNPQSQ
Chain of Retinoic acid receptor RXR-alpha (Homo sapiens) (P19793 whole entry, looked up, the tested form may be a part): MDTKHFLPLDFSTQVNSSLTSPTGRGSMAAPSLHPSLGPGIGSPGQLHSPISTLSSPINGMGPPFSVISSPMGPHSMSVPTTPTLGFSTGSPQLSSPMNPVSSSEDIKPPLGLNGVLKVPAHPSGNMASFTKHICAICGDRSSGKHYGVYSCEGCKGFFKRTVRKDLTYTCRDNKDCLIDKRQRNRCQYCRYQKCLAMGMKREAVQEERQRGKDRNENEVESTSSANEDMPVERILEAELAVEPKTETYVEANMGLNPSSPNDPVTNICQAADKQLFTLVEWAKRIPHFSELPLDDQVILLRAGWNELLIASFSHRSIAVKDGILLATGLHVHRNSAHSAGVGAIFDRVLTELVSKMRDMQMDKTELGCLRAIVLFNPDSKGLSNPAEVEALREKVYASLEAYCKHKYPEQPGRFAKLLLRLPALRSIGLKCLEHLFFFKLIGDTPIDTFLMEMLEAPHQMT

Consider `NCCN`, for which the call in assay [1], in assay [2] and in assay [3] was inactive.

With `CCCCCCCCCCCCCCC`, the call in assay [4], in assay [5] and in assay [3] was inactive.

Regarding `CCCCc1oc2ccccc2c1C(=O)c1cc(I)c(OCCN(CC)CC)c(I)c1`, the call in assay [4], in assay [1], in assay [2] and in assay [5] was inactive. The AC50 in assay [6] was 9.16 µM (active); in assay [5] it was 8.75 µM (active); in assay [3] it was 8.94 µM (active) and 8.82 µM (active).

For `Cc1cc(Cc2cc(C)cc(C(C)(C)C)c2O)c(O)c(C(C)(C)C)c1`, the call in assay [4], in assay [1] and in assay [2] was inactive.

As to `O=C(O)c1cccc(C(=O)O)n1`, the compound was classed as inactive in assay [4], in assay [1], in assay [2], in assay [5] and in assay [3].

Turning to `CCCCCCCCCCCC`, in assay [5], the AC50 was 39.2 µM (active). Further, the outcome in assay [3] was inactive.

In the case of `CC(C)[C@@H]1CC[C@@H](C)C[C@H]1O`, the compound was classed as inactive in assay [4], in assay [6] and in assay [3].

As for `CCC(C)c1ccccc1O` (configuration not stated), the call in assay [4], in assay [5] and in assay [3] was inactive.

With `CC(O)COc1ccccc1` (configuration not stated), the outcome in assay [7], in assay [4] and in assay [3] was inactive.

On to `CS(=O)(=O)c1ccc([C@@H](CC2CCCC2)C(=O)Nc2cnccn2)cc1Cl`, for which, in assay [5], the compound was called inactive.

For `CC(=O)Nc1ccc(O)cc1`, the result in assay [7], in assay [4] and in assay [3] was inactive.

In the case of `CCCCCCCCCCCC(=O)O`, the compound was classed as inactive in assay [4], in assay [5] and in assay [3].

For `O=C1NS(=O)(=O)c2ccccc21`, the result in assay [4], in assay [5] and in assay [3] was inactive.

Turning to `CCCCCCC(C)(C)C(=O)O`, the call in assay [7], in assay [4], in assay [1], in assay [2], in assay [6] and in assay [5] was inactive. Also, in assay [3], the call was inactive.

Take `CCCCCC(C)OC(=O)COc1ccc(Cl)c2cccnc12` (configuration not stated): the result in assay [1], in assay [2] and in assay [3] was inactive. In addition, the results for the AC50 in assay [6] and in assay [5] were 44 µM (active) and 15 µM (active), respectively.

Consider `c1cnc2c(c1)ccc1cccnc12`, for which the compound was called inactive in assay [4] and in assay [5]. For the same compound, the AC50 in assay [3] was 727 nM (active).
